Results as given in ChEMBL document CHEMBL1961873, “Compounds: GSK PKIS; Assays: Nanosyn kinase panel” (2012).

Columns and labels:
[1] = molecular target: Mitogen-activated protein kinase 3 (Homo sapiens) (UniProt P27361); details: at 1 µM;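 also: values are mean percent inhibition of MAPK3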
[2] = molecular target: SRSF protein kinase 3 (Homo sapiens) (UniProt Q9UPE1); details: at 0.1 µM
[3] = molecular target: SRSF protein kinase 3 (Homo sapiens) (UniProt Q9UPE1); details: at 1 µM
[4] = molecular target: Mitogen-activated protein kinase 14 (Homo sapiens) (UniProt Q16539); details: at 0.1 µM
Sequence of Mitogen-activated protein kinase 14 (Homo sapiens) (Q16539 whole entry): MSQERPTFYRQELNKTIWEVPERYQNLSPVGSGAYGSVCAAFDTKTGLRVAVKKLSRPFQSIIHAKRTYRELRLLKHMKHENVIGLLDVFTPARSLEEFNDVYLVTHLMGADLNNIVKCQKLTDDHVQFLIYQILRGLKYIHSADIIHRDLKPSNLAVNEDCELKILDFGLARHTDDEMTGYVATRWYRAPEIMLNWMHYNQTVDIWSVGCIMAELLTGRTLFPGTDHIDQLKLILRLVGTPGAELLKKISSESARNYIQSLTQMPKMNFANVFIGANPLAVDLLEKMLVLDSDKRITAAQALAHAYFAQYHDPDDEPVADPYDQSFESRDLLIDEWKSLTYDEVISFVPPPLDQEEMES

[5] = molecular target: Mitogen-activated protein kinase 14 (Homo sapiens) (UniProt Q16539); details: at 1 µM
[6] = molecular target: Mitogen-activated protein kinase 11 (Homo sapiens) (UniProt Q15759); details: at 0.1 µM
Sequence of Mitogen-activated protein kinase 11 (Homo sapiens) (Q15759 whole entry): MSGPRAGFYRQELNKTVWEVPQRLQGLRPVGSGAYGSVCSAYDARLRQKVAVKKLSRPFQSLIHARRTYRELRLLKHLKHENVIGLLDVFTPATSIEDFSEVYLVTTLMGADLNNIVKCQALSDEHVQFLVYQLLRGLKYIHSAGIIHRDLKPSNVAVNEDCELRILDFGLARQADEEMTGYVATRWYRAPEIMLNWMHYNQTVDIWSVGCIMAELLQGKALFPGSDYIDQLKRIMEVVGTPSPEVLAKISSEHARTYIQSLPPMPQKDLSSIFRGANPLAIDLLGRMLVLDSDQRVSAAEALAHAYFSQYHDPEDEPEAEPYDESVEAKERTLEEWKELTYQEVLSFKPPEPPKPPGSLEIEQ

[7] = molecular target: Mitogen-activated protein kinase 11 (Homo sapiens) (UniProt Q15759); details: at 1 µM
[8] = molecular target: T1, Mitogen-activated protein kinase 13 (Homo sapiens) (UniProt O15264); details: at 0.1 µM
T1 sequence (whole entry): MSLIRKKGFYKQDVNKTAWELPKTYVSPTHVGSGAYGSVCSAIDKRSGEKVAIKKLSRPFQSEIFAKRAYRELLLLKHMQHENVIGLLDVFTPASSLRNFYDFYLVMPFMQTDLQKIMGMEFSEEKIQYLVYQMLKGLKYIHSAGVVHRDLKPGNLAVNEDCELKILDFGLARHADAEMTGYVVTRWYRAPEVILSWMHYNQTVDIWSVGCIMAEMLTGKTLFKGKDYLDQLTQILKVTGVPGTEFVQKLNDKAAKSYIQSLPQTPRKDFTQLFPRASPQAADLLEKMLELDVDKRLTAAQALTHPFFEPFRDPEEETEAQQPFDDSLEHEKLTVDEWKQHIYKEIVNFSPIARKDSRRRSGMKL

[9] = molecular target: T1, Mitogen-activated protein kinase 13 (Homo sapiens); details: at 1 µM
[10] = molecular target: T2, Mitogen-activated protein kinase 12 (Homo sapiens) (UniProt P53778); details: at 0.1 µM
T2 sequence (whole entry): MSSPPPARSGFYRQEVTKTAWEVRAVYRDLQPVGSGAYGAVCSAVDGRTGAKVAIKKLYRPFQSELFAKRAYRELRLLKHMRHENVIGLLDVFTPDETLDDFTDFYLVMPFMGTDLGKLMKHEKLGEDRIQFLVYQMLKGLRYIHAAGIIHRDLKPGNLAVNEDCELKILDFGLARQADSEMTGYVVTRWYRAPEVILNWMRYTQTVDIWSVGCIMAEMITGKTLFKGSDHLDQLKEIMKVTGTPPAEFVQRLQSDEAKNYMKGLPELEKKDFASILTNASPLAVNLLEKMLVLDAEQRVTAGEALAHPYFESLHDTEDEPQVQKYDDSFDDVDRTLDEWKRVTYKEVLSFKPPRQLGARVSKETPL

[11] = molecular target: T2, Mitogen-activated protein kinase 12 (Homo sapiens); details: at 1 µM
[12] = molecular target: SRSF protein kinase 1 (Homo sapiens) (UniProt Q96SB4); details: at 0.1 µM
Sequence of SRSF protein kinase 1 (Homo sapiens) (Q96SB4 whole entry, canonical isoform): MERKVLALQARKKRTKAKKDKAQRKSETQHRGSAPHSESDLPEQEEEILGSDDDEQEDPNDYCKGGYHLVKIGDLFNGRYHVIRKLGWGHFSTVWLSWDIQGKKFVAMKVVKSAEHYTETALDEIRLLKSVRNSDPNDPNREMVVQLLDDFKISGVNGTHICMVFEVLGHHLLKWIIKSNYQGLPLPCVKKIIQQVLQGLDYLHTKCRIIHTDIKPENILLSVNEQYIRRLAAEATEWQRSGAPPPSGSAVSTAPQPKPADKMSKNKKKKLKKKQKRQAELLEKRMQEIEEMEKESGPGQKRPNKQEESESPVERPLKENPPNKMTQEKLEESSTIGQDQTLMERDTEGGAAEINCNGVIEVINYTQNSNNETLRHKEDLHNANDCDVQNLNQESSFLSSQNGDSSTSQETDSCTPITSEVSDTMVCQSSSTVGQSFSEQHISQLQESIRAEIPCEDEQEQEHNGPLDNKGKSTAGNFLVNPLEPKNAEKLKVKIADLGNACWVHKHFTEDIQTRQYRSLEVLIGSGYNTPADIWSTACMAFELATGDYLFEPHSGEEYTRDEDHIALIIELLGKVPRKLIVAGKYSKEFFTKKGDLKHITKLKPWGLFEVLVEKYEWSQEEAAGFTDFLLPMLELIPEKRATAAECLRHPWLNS

[13] = molecular target: SRSF protein kinase 1 (Homo sapiens) (UniProt Q96SB4); details: at 1 µM
[14] = molecular target: Phosphatidylinositol 4,5-bisphosphate 3-kinase catalytic subunit alpha isoform (Homo sapiens) (UniProt P42336); details: at 0.1 µM
Sequence of Phosphatidylinositol 4,5-bisphosphate 3-kinase catalytic subunit alpha isoform (Homo sapiens) (P42336 whole entry, canonical isoform): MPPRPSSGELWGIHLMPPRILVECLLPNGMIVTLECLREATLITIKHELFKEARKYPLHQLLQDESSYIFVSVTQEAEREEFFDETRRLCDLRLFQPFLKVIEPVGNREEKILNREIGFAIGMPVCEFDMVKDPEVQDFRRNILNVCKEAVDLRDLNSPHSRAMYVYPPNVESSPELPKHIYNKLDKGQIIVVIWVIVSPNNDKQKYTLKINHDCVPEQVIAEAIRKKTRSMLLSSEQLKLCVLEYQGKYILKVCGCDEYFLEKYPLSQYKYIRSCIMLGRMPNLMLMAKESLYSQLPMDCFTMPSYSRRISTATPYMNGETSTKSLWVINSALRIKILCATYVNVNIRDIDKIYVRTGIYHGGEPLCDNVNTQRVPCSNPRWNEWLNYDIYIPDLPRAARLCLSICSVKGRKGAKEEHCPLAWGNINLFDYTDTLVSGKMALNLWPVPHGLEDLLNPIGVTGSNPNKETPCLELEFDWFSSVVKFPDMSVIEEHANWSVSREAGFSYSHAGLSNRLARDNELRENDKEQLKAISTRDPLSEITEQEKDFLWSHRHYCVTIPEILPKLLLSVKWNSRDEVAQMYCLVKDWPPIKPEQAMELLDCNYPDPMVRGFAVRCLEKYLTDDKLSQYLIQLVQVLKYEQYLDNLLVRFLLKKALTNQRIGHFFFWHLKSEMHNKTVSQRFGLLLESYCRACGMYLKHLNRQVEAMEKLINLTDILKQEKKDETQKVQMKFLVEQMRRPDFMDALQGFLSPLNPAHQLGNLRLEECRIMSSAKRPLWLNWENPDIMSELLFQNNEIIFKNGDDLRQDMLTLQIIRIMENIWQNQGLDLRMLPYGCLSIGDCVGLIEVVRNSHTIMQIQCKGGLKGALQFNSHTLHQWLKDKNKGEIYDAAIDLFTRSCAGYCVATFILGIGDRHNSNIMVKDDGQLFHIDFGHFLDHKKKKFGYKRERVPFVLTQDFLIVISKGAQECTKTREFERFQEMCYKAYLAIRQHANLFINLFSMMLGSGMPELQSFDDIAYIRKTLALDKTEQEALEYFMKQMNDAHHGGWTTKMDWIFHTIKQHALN

[15] = molecular target: Phosphatidylinositol 4,5-bisphosphate 3-kinase catalytic subunit alpha isoform (Homo sapiens) (UniProt P42336); details: at 1 µM
[16] = molecular target: T3, Phosphatidylinositol 4,5-bisphosphate 3-kinase catalytic subunit delta isoform (Homo sapiens) (UniProt O00329); details: at 0.1 µM
T3 sequence (whole entry): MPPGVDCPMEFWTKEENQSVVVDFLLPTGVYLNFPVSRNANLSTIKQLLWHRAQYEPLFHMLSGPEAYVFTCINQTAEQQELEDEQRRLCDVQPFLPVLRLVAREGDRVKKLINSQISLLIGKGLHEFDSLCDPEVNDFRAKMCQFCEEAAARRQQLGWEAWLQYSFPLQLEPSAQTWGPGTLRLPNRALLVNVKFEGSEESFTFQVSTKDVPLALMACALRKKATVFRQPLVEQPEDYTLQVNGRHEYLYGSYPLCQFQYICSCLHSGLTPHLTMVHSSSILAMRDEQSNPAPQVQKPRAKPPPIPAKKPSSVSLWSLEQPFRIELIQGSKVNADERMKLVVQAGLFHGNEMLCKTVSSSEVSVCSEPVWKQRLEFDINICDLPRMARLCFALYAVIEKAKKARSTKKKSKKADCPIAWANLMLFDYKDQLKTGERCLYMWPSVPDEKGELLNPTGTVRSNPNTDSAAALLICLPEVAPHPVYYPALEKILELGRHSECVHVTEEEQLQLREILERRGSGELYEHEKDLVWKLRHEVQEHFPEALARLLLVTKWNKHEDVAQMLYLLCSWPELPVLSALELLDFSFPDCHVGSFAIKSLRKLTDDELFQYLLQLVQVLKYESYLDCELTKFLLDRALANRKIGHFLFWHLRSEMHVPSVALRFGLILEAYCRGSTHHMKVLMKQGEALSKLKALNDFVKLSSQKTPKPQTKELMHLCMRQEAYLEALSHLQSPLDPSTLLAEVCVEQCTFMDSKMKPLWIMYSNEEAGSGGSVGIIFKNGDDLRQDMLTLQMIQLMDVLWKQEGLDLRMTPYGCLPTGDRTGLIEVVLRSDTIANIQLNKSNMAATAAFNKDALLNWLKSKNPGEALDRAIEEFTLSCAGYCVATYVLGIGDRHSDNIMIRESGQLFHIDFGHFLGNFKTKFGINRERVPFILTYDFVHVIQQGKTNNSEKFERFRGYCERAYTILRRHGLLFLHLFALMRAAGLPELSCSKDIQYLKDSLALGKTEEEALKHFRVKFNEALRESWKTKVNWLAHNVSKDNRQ

[17] = molecular target: T3, Phosphatidylinositol 4,5-bisphosphate 3-kinase catalytic subunit delta isoform (Homo sapiens); details: at 1 µM
[18] = molecular target: Phosphatidylinositol 4-kinase beta (Homo sapiens) (UniProt Q9UBF8); details: at 0.1 µM
Sequence of Phosphatidylinositol 4-kinase beta (Homo sapiens) (Q9UBF8 2-816 limits assumed): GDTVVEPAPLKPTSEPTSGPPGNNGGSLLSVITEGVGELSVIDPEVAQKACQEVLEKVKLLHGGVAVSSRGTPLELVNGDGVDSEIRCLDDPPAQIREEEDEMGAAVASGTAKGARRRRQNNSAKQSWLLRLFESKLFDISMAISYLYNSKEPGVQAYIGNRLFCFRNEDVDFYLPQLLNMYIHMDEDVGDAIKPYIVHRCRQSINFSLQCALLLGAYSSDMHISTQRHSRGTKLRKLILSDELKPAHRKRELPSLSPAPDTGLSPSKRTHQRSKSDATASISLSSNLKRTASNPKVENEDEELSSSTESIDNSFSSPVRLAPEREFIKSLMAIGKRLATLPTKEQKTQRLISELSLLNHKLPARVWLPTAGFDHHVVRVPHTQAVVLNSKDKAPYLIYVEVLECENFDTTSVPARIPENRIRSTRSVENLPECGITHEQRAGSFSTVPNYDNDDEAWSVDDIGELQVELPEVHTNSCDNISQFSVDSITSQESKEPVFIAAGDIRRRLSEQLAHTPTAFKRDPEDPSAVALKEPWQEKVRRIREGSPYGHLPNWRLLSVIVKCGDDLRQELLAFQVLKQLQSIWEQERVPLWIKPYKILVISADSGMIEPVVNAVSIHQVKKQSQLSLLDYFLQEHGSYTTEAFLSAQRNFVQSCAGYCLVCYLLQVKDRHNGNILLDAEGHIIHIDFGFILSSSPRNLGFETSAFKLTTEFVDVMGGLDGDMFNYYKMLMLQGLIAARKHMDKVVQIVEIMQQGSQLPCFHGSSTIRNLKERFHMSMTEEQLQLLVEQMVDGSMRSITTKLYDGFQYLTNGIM

[19] = molecular target: Phosphatidylinositol 4-kinase beta (Homo sapiens) (UniProt Q9UBF8); details: at 1 µM
[20] = molecular target: Sphingosine kinase 1 (Homo sapiens) (UniProt Q9NYA1); details: at 0.1 µM;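 also: mean percent inhibition of SPHK1 activity, measured within the GSK PKIS screening panel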
Sequence of Sphingosine kinase 1 (Homo sapiens) (Q9NYA1 whole entry): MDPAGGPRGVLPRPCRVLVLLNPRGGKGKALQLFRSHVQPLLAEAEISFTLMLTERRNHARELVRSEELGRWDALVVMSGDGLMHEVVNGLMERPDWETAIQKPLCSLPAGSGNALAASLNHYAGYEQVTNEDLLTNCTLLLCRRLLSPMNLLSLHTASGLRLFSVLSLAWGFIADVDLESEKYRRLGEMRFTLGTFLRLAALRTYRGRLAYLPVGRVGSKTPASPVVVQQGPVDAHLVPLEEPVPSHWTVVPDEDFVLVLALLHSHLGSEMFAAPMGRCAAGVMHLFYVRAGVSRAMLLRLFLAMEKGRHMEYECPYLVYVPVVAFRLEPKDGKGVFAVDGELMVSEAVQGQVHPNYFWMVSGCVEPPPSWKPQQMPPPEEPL

Sequence of SRSF protein kinase 3 (Homo sapiens) (Q9UPE1 whole entry): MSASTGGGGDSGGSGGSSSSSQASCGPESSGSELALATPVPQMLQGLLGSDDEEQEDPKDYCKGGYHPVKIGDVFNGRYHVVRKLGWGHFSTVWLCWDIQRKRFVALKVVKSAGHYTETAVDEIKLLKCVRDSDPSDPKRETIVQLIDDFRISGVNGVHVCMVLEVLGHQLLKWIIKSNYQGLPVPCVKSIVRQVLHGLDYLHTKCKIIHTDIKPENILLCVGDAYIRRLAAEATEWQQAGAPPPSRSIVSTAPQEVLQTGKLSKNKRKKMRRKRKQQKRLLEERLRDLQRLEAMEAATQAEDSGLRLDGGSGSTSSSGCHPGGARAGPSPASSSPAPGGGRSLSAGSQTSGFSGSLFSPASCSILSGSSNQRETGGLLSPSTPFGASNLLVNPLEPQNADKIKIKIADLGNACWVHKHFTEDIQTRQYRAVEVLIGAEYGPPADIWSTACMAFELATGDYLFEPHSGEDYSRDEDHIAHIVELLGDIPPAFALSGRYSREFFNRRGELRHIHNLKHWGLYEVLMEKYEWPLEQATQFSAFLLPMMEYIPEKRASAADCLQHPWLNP
Sequence of Mitogen-activated protein kinase 3 (Homo sapiens) (P27361 whole entry): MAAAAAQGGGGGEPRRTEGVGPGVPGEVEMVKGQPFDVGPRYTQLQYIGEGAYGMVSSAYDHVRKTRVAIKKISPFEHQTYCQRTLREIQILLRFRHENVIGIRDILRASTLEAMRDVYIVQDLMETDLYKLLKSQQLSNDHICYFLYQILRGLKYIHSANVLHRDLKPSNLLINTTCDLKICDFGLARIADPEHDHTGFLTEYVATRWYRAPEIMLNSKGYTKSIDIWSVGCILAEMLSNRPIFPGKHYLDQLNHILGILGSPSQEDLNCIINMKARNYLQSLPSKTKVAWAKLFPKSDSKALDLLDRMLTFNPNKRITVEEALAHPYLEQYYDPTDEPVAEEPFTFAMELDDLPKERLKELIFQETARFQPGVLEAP

SMILES	inhibition [1] [%]	inhibition [2] [%]	inhibition [3] [%]	inhibition [4] [%]	inhibition [5] [%]	inhibition [6] [%]	inhibition [7] [%]	inhibition [8] [%]	inhibition [9] [%]	inhibition [10] [%]	inhibition [11] [%]	inhibition [12] [%]	inhibition [13] [%]	inhibition [14] [%]	inhibition [15] [%]	inhibition [16] [%]	inhibition [17] [%]	inhibition [18] [%]	inhibition [19] [%]	inhibition [20] [%]
NC(=O)c1cccc(Nc2nccc(Nc3cccc(F)c3)n2)c1	1.21	-1.02	-0.91	2.29	2.5	0.85	1.67	-0.02	0.02	1.16	1.35	-2.36	-1.96	-0.28	1.22	-1.45	-4.65	3.27	1.27	0.35
COc1ccc(-c2nn3ncccc3c2-c2ccnc(Nc3cccc(C(F)(F)F)c3)n2)cc1	1.1	-2.11	-1.47	15	57.8	7.58	24.7	2.68	1.86	2.04	2.35	-2.17	-1.48	2.28	2.8	-0.05	2.34	4.99	-1.04	0.03
NS(=O)(=O)c1cccc(-c2cc3ccncc3cc2OCc2ccccc2)c1	4.26	-0.37	-1.61	2.47	8.87	3.17	5.6	-1.11	5.95	0.96	3.69	-1.98	-2.89	4.56	6.5	2.08	5.47	-1.89	-5.37	0.1
CN1CCN(C(=O)c2ccc(NC(=O)Nc3ccc(N(C)c4ccnc(Nc5ccc(CS(C)(=O)=O)cc5)n4)cc3)cc2)CC1	4.83	-0.32	-1.14	3.65	4.32	3.2	3.23	1.15	1.91	1.54	2.72	-1.98	-1.99	3.38	2.56	1.78	4.04	0.19	1.27	0
Cc1ccc2c(-c3ccnc(Nc4cccc(C(F)(F)F)c4)n3)c(-c3ccccc3)nn2n1	8.27	0.34	-0.19	37.5	73.5	6.89	45.1	4.66	6.13	3.8	5.59	-3.32	-2.03	3.95	5.13	0.26	2	0.44	-2.31	0.67
NS(=O)(=O)c1ccc(NC=C2C(=O)Nc3ccc4ncsc4c32)cc1	28.1	-0.67	-0.55	5.49	18.7	9.06	27.3	1.67	9.03	1.56	5.67	-2.53	-1.62	3.58	13.1	5.31	27.3	-1.46	4.92	1.36
Nc1nccc(-c2c(-c3ccc(F)cc3)ncn2CCCN2CCOCC2)n1	5.63	-3.36	-1.79	21.2	64.9	6.8	20.2	2.28	5.09	1.09	3.58	-1.35	-2.36	3.59	3.13	0.42	3.48	-8.25	-2.19	2.43
